Experimental data published in ChEMBL document CHEMBL1961873, “Compounds: GSK PKIS; Assays: Nanosyn kinase panel” (2012).

These compounds were tested against T1, Tyrosine-protein kinase JAK3 (Homo sapiens) (UniProt P52333). Conditions: at 1 µM.
T1 sequence (whole entry): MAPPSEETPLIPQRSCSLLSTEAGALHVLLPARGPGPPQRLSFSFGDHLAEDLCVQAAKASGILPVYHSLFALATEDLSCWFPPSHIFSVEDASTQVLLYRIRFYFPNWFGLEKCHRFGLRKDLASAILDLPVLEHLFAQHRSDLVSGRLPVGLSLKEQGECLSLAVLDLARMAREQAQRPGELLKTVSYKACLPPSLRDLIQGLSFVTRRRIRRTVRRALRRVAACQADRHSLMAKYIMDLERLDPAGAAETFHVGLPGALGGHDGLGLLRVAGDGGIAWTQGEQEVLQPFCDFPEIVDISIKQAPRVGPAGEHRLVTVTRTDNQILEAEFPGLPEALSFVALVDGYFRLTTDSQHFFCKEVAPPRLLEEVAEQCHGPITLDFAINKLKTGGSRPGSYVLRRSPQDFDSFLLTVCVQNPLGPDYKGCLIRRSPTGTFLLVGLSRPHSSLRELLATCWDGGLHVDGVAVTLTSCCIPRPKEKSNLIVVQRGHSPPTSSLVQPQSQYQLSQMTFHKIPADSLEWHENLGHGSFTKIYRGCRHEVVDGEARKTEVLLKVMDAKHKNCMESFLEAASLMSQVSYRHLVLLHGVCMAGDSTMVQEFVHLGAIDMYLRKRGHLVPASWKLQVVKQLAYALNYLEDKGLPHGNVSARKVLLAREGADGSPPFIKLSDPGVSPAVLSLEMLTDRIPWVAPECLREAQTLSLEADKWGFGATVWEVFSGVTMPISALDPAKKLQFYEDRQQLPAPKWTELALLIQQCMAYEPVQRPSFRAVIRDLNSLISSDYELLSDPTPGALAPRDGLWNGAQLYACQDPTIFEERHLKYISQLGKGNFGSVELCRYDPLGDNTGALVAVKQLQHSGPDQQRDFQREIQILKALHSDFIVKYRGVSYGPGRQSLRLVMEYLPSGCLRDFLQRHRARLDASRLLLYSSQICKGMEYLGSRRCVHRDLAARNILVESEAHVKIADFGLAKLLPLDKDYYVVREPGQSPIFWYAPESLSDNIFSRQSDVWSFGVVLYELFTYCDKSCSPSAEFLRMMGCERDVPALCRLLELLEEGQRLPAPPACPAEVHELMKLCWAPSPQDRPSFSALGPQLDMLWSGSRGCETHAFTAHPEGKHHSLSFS
ON=C1CCc2cc(-c3nc(C4CCNCC4)[nH]c3-c3ccncc3)ccc21 showed an inhibition of 3.17%. For CS(=O)(=O)Nc1cccc(-c2ccc3c(NC(=O)C4CC4)n[nH]c3c2)c1, the inhibition was 2.96%. Work on NS(=O)(=O)c1ccc(-c2cc3ccncc3cc2OCc2ccccc2)cc1 yielded an inhibition of -1.27%. With [O-][S+]1CCN(Cc2ccc(-c3ccc4ncnc(Nc5ccc(OCc6ccccc6)c(Cl)c5)c4c3)o2)CC1 the inhibition was -0.24%. Compound N#Cc1c(NC(=O)c2ccccc2F)sc2c1CCCC2 has an inhibition of 2.45%. COc1cc2ncn(-c3cc(OCc4ccccc4S(C)(=O)=O)c(C#N)s3)c2cc1OC was tested, and the inhibition was 55%. In the case of NC(=O)c1cccc(Nc2nccc(Nc3cccc(F)c3)n2)c1, the inhibition is reported as 2.72%. CN(C)C(=O)O[C@H]1CN[C@H](C#Cc2cc3ncnc(Nc4ccc(OCc5cccc(F)c5)c(Cl)c4)c3s2)C1 gave an inhibition of 1.63%. With Cc1ccc(NC(=O)CC2CC2)cc1-c1ccc(C(=O)NCC2CC2)cc1 the inhibition was 2.17%. CN(C)c1cc2c(Nc3ccc4c(cnn4Cc4ccccc4)c3)ncnc2cn1 showed an inhibition of 0.54%. CN(c1ccc(NC(=O)Nc2ccc(OC(F)(F)F)cc2)cc1)c1ccnc(Nc2cccc(S(N)(=O)=O)c2)n1 gave an inhibition of -1.69%. CCS(=O)(=O)c1ccc(OC)c(Nc2ncc(-c3cccc(OC)c3)o2)c1 gave an inhibition of 5.85%. With COc1cc(Nc2nccc(-c3cnn4ncccc34)n2)cc(OC)c1 the inhibition was 60.5%. Compound O=C1Nc2ccc(-c3cccnc3)cc2C1=Cc1cc(Br)c(O)c(Br)c1 has an inhibition of 15.8%. Compound CN(C)C(=O)O[C@@H]1CN[C@@H](C#Cc2cc3ncnc(Nc4ccc(OCc5cccc(F)c5)c(Cl)c4)c3s2)C1 has an inhibition of 2.09%. Compound Cc1nc(-c2ccccc2)n2nc(NCCCN3CCOCC3)ncc12 has an inhibition of 0.04%. COc1cc(/C=N/Nc2ncnc3c2cnn3C(C)C)ccc1O gave an inhibition of 3.25%. For COc1cccc(-n2nc(C)c3c(N/N=C(\C)c4ccncc4)ncnc32)c1, the inhibition was 0.38%. Work on Cc1ccc2c(-c3ccnc(Nc4ccc5c(c4)OCCO5)n3)c(-c3ccc(C(F)(F)F)cc3)nn2n1 yielded an inhibition of 1.23%. In the case of COc1cc2ncnc(Nc3ccc4c(cnn4Cc4ccccc4)c3)c2cc1OC, the inhibition is reported as 1.82%. For Cc1ccc2c(-c3ccnc(Nc4cccc(C(F)(F)F)c4)n3)c(-c3ccccc3)nn2n1, the inhibition was -2.26%. Cc1cc(O)cc(C)c1/C=C/c1cncc(C(=O)N(C)C)c1 showed an inhibition of 1.31%. In the case of Nc1ccc(C#Cc2cncnc2Nc2ccc(OCc3cccc(F)c3)c(Cl)c2)cc1, the inhibition is reported as -0.39%. For Nc1nccc(-c2c(-c3ccc(F)cc3)ncn2CCCN2CCOCC2)n1, the inhibition was -0.57%. For N#Cc1cccc(Nc2nccc(-c3cnn4ncccc34)n2)c1, the inhibition was 36.2%. NC(=O)c1sc(-n2cnc3ccccc32)cc1OCc1ccccc1Br showed an inhibition of 0.23%. CCS(=O)(=O)c1ccc(OC)c(Nc2nccc(N(C)c3ccc4c(C)n[nH]c4c3)n2)c1 showed an inhibition of -1.6%. O=C(Nc1ccc(Oc2ccc3[nH]c(NC(=O)c4ccco4)nc3c2)cc1)Nc1cc(C(F)(F)F)ccc1F showed an inhibition of -2.59%. COC(=O)c1ccc2c(c1)C(=Cc1cc(Br)c(O)c(Br)c1)C(=O)N2 was tested, and the inhibition was 7.25%. CCOc1nccc2c1nc(-c1nonc1N)n2CC gave an inhibition of 4.71%. For COC(=O)Nc1nc2cc(Oc3ccc(NC(=O)Nc4cccc(Br)c4)cc3)ccc2[nH]1, the inhibition was 1.27%. CCn1c(-c2nonc2N)nc2c(C#CC(C)(C)O)nc(OCCNC)cc21 gave an inhibition of -0.89%. For NS(=O)(=O)c1cccc(-c2cc3ccncc3cc2OCc2ccccc2)c1, the inhibition was 0.81%. NS(=O)(=O)c1ccc(N/N=C2\C(=O)Nc3ccc(Cl)cc32)cc1 gave an inhibition of 1.21%.

The compounds below were run against Vascular endothelial growth factor receptor 2 (Homo sapiens) (UniProt P35968). Conditions: at 0.1 µM.
Chain of Vascular endothelial growth factor receptor 2 (Homo sapiens) (P35968 whole entry): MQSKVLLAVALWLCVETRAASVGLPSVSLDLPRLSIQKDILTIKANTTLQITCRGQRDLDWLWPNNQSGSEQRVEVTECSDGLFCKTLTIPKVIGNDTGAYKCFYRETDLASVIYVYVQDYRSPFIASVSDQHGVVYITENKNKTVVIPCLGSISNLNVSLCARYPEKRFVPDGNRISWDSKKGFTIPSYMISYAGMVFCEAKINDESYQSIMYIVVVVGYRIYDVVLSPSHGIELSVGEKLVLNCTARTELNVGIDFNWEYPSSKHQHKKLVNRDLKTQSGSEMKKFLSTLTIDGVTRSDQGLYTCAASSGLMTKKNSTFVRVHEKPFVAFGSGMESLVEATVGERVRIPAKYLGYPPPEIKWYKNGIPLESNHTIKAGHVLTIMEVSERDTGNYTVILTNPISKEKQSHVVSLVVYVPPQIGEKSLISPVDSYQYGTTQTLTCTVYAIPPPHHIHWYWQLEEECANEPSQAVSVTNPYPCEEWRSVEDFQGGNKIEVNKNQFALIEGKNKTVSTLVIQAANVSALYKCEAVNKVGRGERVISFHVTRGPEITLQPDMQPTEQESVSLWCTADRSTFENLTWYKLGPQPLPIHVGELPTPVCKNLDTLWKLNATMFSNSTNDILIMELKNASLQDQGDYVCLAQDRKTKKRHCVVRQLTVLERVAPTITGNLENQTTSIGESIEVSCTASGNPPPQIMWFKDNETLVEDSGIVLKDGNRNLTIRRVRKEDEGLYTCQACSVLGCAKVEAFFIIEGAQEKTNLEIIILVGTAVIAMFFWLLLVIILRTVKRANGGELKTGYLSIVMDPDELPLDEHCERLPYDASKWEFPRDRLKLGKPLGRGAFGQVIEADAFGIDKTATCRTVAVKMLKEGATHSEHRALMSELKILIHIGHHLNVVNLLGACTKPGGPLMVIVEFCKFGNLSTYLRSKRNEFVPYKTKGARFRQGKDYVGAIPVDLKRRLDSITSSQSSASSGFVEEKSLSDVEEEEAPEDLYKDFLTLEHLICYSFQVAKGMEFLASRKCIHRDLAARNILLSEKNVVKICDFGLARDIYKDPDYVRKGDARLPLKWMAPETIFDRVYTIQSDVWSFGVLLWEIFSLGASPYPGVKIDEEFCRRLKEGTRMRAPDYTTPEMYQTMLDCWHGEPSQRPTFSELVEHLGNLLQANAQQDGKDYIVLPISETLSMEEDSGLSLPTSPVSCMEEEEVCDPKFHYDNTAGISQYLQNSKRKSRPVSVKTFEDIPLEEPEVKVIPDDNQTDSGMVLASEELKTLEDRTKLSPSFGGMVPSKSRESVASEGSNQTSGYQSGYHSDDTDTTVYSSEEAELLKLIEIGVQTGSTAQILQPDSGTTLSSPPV
ON=C1CCc2cc(-c3nc(C4CCNCC4)[nH]c3-c3ccncc3)ccc21 showed an inhibition of 1.06%. For CS(=O)(=O)Nc1cccc(-c2ccc3c(NC(=O)C4CC4)n[nH]c3c2)c1, the inhibition was 1.1%. Compound NS(=O)(=O)c1ccc(-c2cc3ccncc3cc2OCc2ccccc2)cc1 has an inhibition of 4.82%. With [O-][S+]1CCN(Cc2ccc(-c3ccc4ncnc(Nc5ccc(OCc6ccccc6)c(Cl)c5)c4c3)o2)CC1 the inhibition was 0.96%. N#Cc1c(NC(=O)c2ccccc2F)sc2c1CCCC2 showed an inhibition of -3.31%. For COc1cc2ncn(-c3cc(OCc4ccccc4S(C)(=O)=O)c(C#N)s3)c2cc1OC, the inhibition was 25.6%. NC(=O)c1cccc(Nc2nccc(Nc3cccc(F)c3)n2)c1 showed an inhibition of 5.1%. For CN(C)C(=O)O[C@H]1CN[C@H](C#Cc2cc3ncnc(Nc4ccc(OCc5cccc(F)c5)c(Cl)c4)c3s2)C1, the inhibition was 4.69%. Cc1ccc(NC(=O)CC2CC2)cc1-c1ccc(C(=O)NCC2CC2)cc1 gave an inhibition of 9.88%. CN(C)c1cc2c(Nc3ccc4c(cnn4Cc4ccccc4)c3)ncnc2cn1 showed an inhibition of 4.41%. For CN(c1ccc(NC(=O)Nc2ccc(OC(F)(F)F)cc2)cc1)c1ccnc(Nc2cccc(S(N)(=O)=O)c2)n1, the inhibition was 78.8%. In the case of CCS(=O)(=O)c1ccc(OC)c(Nc2ncc(-c3cccc(OC)c3)o2)c1, the inhibition is reported as 48.4%. COc1cc(Nc2nccc(-c3cnn4ncccc34)n2)cc(OC)c1 gave an inhibition of 14.8%. In the case of O=C1Nc2ccc(-c3cccnc3)cc2C1=Cc1cc(Br)c(O)c(Br)c1, the inhibition is reported as 4.5%. CN(C)C(=O)O[C@@H]1CN[C@@H](C#Cc2cc3ncnc(Nc4ccc(OCc5cccc(F)c5)c(Cl)c4)c3s2)C1 was tested, and the inhibition was 0.75%. Cc1nc(-c2ccccc2)n2nc(NCCCN3CCOCC3)ncc12 showed an inhibition of 2.59%. COc1cc(/C=N/Nc2ncnc3c2cnn3C(C)C)ccc1O gave an inhibition of 4.03%. For COc1cccc(-n2nc(C)c3c(N/N=C(\C)c4ccncc4)ncnc32)c1, the inhibition was 1.62%. Cc1ccc2c(-c3ccnc(Nc4ccc5c(c4)OCCO5)n3)c(-c3ccc(C(F)(F)F)cc3)nn2n1 showed an inhibition of -0.67%. COc1cc2ncnc(Nc3ccc4c(cnn4Cc4ccccc4)c3)c2cc1OC gave an inhibition of 6.63%. With Cc1ccc2c(-c3ccnc(Nc4cccc(C(F)(F)F)c4)n3)c(-c3ccccc3)nn2n1 the inhibition was 17.7%. With Cc1cc(O)cc(C)c1/C=C/c1cncc(C(=O)N(C)C)c1 the inhibition was 7.06%. In the case of Nc1ccc(C#Cc2cncnc2Nc2ccc(OCc3cccc(F)c3)c(Cl)c2)cc1, the inhibition is reported as 1.13%. Nc1nccc(-c2c(-c3ccc(F)cc3)ncn2CCCN2CCOCC2)n1 gave an inhibition of 4.12%. For N#Cc1cccc(Nc2nccc(-c3cnn4ncccc34)n2)c1, the inhibition was 12.1%. For NC(=O)c1sc(-n2cnc3ccccc32)cc1OCc1ccccc1Br, the inhibition was 0.79%. CCS(=O)(=O)c1ccc(OC)c(Nc2nccc(N(C)c3ccc4c(C)n[nH]c4c3)n2)c1 was tested, and the inhibition was 78.7%. In the case of COC(=O)c1ccc2c(c1)C(=Cc1cc(Br)c(O)c(Br)c1)C(=O)N2, the inhibition is reported as 3.9%. With CCOc1nccc2c1nc(-c1nonc1N)n2CC the inhibition was 9.84%. In the case of CCn1c(-c2nonc2N)nc2c(C#CC(C)(C)O)nc(OCCNC)cc21, the inhibition is reported as 16.2%. NS(=O)(=O)c1cccc(-c2cc3ccncc3cc2OCc2ccccc2)c1 showed an inhibition of 13.4%. NS(=O)(=O)c1ccc(N/N=C2\C(=O)Nc3ccc(Cl)cc32)cc1 gave an inhibition of 1.7%.
